± gives the standard deviation of the averaged measurements.
Assays:
Settings in all cases: concentration: 10 µM; 24 h
HCC1569 [1] = experiment: cell number relative to DMSO (% of DMSO); higher = more cells (less growth inhibition / toxicity)
How it was run: (§1)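 Six fields per well were imaged at ×10 after the cells were fixed in 3.7% formaldehyde and stained with a rabbit anti-H1.0 antibody, an AlexaFluor 647 secondary and DAPI. The HCC1569 and TDF cells had been plated at 800 per well in 384-well plates (RPMI, 10% FBS) and treated in triplicate with compounds at 10 µM for 24 h at 37 °C. The values are the median of replicates of H1.0 nuclear intensity or cell number, as percent of the plate control. Smoothing for positional effects was applied to HCC1569 data.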

TDF [2] = experiment: as above
How it was run: as §1

TDF [3] = experiment: H1.0 immunofluorescence intensity relative to DMSO (% of DMSO); higher = stronger H1.0 induction, active = 120 or more
How it was run: as §1

HCC1569 [4] = experiment: H1.0 immunofluorescence intensity relative to DMSO (% of DMSO); higher = stronger H1.0 induction, active = 140 or more
How it was run: as §1
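For H1.0 immunofluorescence intensity relative to DMSO in this document: TDF is a line of transformed human dermal fibroblasts of mesenchymal origin.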
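For cell number relative to DMSO in this document: TDF denotes transformed human dermal fibroblasts of mesenchymal origin.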

| Structure (SMILES) | cell number (HCC1569 [1]) | cell number (TDF [2]) | H1.0 immunofluorescence intensity (TDF [3]) | H1.0 immunofluorescence intensity (HCC1569 [4]) |
| --- | --- | --- | --- | --- |
| CCCCCN(CCCCC)C(=O)C(CCC(=O)O)NC(=O)c1ccc(Cl)c(Cl)c1 (configuration not stated) [Lorglumide] | 100 | 91.5 | 102 (inactive) | 96.4 (inactive) |
| COc1cccc2oc(-c3ccccc3)cc(=O)c12 [5-Methoxyflavone] | 99.7 | 84.4 | 100 (inactive) | 98.8 (inactive) |
| COc1ccc(C2CC(=O)c3c(O)cc(O)cc3O2)cc1O (configuration not stated) [Hesperitine] | 98.4 | 101 | 98.1 (inactive) | 92.8 (inactive) |
| O=C(c1ccc(OCCN2CCCCC2)cc1)c1c(-c2ccc(O)cc2)sc2cc(O)ccc12 [Raloxifene] | 95.5 | 105 | 102 (inactive) | 127 (inactive) |
| CC(C)NNC(=O)c1ccncc1.O=P(O)(O)O [Iproniazid phosphate] | 116 | 119 | 93.8 (inactive) | 85 (inactive) |
| CCNC(=O)N1CCN(CCCC(c2ccc(F)cc2)c2ccc(F)cc2)CC1.Cl [Amperozide hydrochloride] | 94.2 | 95.8 | 97 (inactive) | 99 (inactive) |
| CCCC1CC(C(=O)NC(C(C)O)C2OC(SC)C(O)C(O)C2O)N(C)C1 (configuration not stated) [Lincomycin] | 103 ± 1.5 | 113 ± 2.2 | 93.1 (inactive) | 93 (inactive) |
| C=C1CCC2C(C)(CO)C(O)CCC2(C)C1CC=C1C(=O)OCC1O (configuration not stated) [Andrographolide] | 83.1 | 68.6 | 109 (inactive) | 113 (inactive) |
| COc1ccc(C(=O)/C(Cc2cc(OC)c(OC)c(OC)c2)=C(\C(=O)[O-])c2ccc3c(c2)OCO3)cc1.[Na+] | 97.7 | 98.7 | 88.2 (inactive) | 103 (inactive) |
| C=CC[C@H](N)C(=O)O [L-allylglycine] | 101 | 99.3 | 95.9 (inactive) | 92.4 (inactive) |
| CCCCCCCCCCCCCCCCCCCCCCC(=O)O [Tricosanoic acid] | 99.7 | 99.8 | 105 (inactive) | 105 (inactive) |
| Cc1cc(C(C)(C)C)c(O)c(C(C)(C)C)c1 | 99.4 | 105 | 90.4 (inactive) | 99 (inactive) |
| O=C(O)C=CC(=O)O.O=C(O)C=CC(=O)O.OCCOCCN1CCN(C2=Nc3ccccc3Sc3ccccc32)CC1 [Quetiapine Fumarate] | 99.3 | 97.8 | 94.5 (inactive) | 100 (inactive) |
| CS(=O)(=O)Nc1ccc(-c2coc3cc(OCc4cccc(C(=O)O)c4)ccc3c2=O)cc1 | 101 | 109 | 90.9 (inactive) | 107 (inactive) |
| COc1c(O)cc(O)c2c(=O)cc(-c3ccccc3)oc12 [Wogonin] | 100 | 98.7 | 91.2 (inactive) | 85.8 (inactive) |
| COc1ccc2c(c1OC)C(=O)OC2C1c2c(cc3c(c2OC)OCO3)CCN1C.Cl (configuration not stated) [Noscapine hydrchloride] | 102 | 93.7 | 97.1 (inactive) | 96.5 (inactive) |
| CC(NC(CCc1ccccc1)C(=O)O)C(=O)N1CCCC1C(=O)O (configuration not stated) [Enalaprilat] | 98.7 | 86.2 | 104 (inactive) | 96.9 (inactive) |
| CCCn1c(=O)c2[nH]c(-c3ccc(S(=O)(=O)O)cc3)nc2n(CCC)c1=O [1,3-Dipropyl-8-p-sulfophenylxanthine] | 104 | 106 | 90.4 (inactive) | 92.6 (inactive) |
| Cl.Cl.Cl.NCCCCNCCCN [Spermidine trihydrochloride] | 99.7 | 97.2 | 102 (inactive) | 82 (inactive) |

| Structure (SMILES) | cell number (HCC1569 [1]) | cell number (TDF [2]) | H1.0 immunofluorescence intensity (TDF [3]) | H1.0 immunofluorescence intensity (HCC1569 [4]) |
| --- | --- | --- | --- | --- |
| O=C1c2c(O)cc(O)cc2O[C@H](c2cc(O)c(O)c(O)c2)[C@H]1O | 95.8 | 99.5 | 98.9 (inactive) | 93.3 (inactive) |
| CC1OC(OC2C(Oc3cc(O)c4c(c3)OC(c3ccc(O)cc3)CC4=O)OC(CO)C(O)C2O)C(O)C(O)C1O (configuration not stated) [Naringin] | 103 | 99 | 96.2 (inactive) | 86.1 (inactive) |
| O=C1NC(=O)c2c1c1c3ccccc3[nH]c1c1[nH]c3cc(Br)ccc3c21 [Cdk4 Inhibitor] | 74.2 | 63.5 | 91.2 (inactive) | 208 (active) |
| CN1CCN(CCCN2c3ccccc3Sc3ccc(C(F)(F)F)cc32)CC1.Cl.Cl [Trifluoperazine.2HCl] | 94.5 | 108 | 97 (inactive) | 122 (inactive) |
| C1CCN2CC3CC(CN4CCCCC34)C2C1.O.O.O.O.O.O=S(=O)(O)O (configuration not stated) | 103 | 94.3 | 107 (inactive) | 98.4 (inactive) |
| N#CCNC(=O)c1ccc(-c2ccnc(Nc3ccc(N4CCOCC4)cc3)n2)cc1 | 64.8 | 36.1 | 132 (active) | 127 (inactive) |
| O=[N+]([O-])c1cc(S(=O)(=O)Nc2ccc(O)c3ccccc23)ccc1Cl [4-chloro-N-(4-hydroxy-1-naphthyl)-3-nitrobenzenesulfonamide] | 85.3 | 76.6 | 106 (inactive) | 115 (inactive) |
| CC(C)(Oc1ccc(CCNC(=O)c2ccc(Cl)cc2)cc1)C(=O)O [Bezafibrate] | 98.4 | 105 | 97.9 (inactive) | 105 (inactive) |
| Cl.N=c1c[n+](N2CCOCC2)[n-]o1 [3-Morpholinosydnonimine hydrochloride] | 104 | 108 | 94.1 (inactive) | 88.8 (inactive) |
| O=C1c2c(O)cc(O)cc2OC(c2ccc(O)c(O)c2)C1O (racemic) | 108 | 109 | 87.5 (inactive) | 103 (inactive) |
| O=C(ON1C(=O)CCC1=O)N1CCN(C(c2ccc(Cl)cc2)c2ccc(Cl)cc2)CC1 | 77.8 | 82.1 | 112 (inactive) | 126 (inactive) |
| CCCNC(=O)NS(=O)(=O)c1ccc(Cl)cc1 [Chlorpropamide] | 101 | 96.2 | 93.2 (inactive) | 91.2 (inactive) |
| O=c1[nH]c(=O)c2nc3ccccc3nc2[nH]1 [Alloxazine] | 101 | 91.6 | 101 (inactive) | 92.1 (inactive) |
| CCC(=O)c1ccc2c(c1)N(CCCN(C)C)c1ccccc1S2.Cl [Propionylpromazine hydrochloride] | 97.4 | 97.1 | 104 (inactive) | 117 (inactive) |
| COc1ccc(-c2cc(=O)c3c(O)cc(O)cc3o2)cc1O [Diosmetine] | 93.5 | 101 | 99.2 (inactive) | 114 (inactive) |
| Cl.Cl.OCCN1CCN(CCC=C2c3ccccc3Sc3ccc(C(F)(F)F)cc32)CC1 [cis-(Z)-Flupenthixol dihydrochloride] | 86.1 | 102 | 102 (inactive) | 125 (inactive) |
| CCCCCCCCCCCCCCCCOP(=O)([O-])OCC[N+](C)(C)C [Miltefosine] | 97.1 | 109 | 92.7 (inactive) | 113 (inactive) |
| CC1=NC(=NNc2cc(S(=O)(=O)[O-])c3cc([N+](=O)[O-])cc(S(=O)(=O)[O-])c3c2)C(COP(=O)([O-])[O-])=C(C=O)C1=O.[Na+].[Na+].[Na+].[Na+] [PPNDS tetrasodium] | 104 | 115 | 91 (inactive) | 100 (inactive) |
| Nc1nc(Cl)nc2c1ncn2C1OC(CO)C(O)C1F (configuration not stated) [Clofarabine] | 90.6 | 45.3 | 119 (inactive) | 93.5 (inactive) |

Reference: the supplement of paper PMC7156485
